Source: PubChem BioAssay (EPA / NIEHS)
Calls of active or inactive are those of the source. How the source made its calls: active means hit-call score of the fitted dose curve at least 0.9, where 1 is the maximum; inactive means score below 0.9.

How the values were obtained:
[1] = ATG_CRE_CIS: Attagene CIS-FACTORIAL HepG2 Assay for human cAMP Responsive Element (CRE) binding protein 3 (AID 2282926); settings: HepG2 CRE cis-reporter, Attagene multiplexed mRNA; actives raise or lower the signal
In short: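 Readout: fluorescently labelled reporter transcripts resolved by capillary electrophoresis after RT-PCR, taken 24 h post-dosing in transfected HepG2. Endogenous transcription factor activity drives each cis-element reporter; gain or loss of signal fitted relative to DMSO control.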

[2] = biological target: CCAAT/enhancer-binding protein beta (Homo sapiens) (UniProt P17676); test: ATG_C_EBP_CIS: Attagene CIS-FACTORIAL HepG2 Assay for human CCAAT/Enhancer Binding Protein (C/EBP) beta (AID 2282927); settings: HepG2 Attagene cis-factorial transcription factor reporter; actives raise or lower the signal
In short: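 Changes in reporter mRNA, rather than exogenous chimeric receptor activity, reflect native C/EBP signalling in transfected HepG2 cells dosed for 24 h; transcripts are detected by RT-PCR and capillary electrophoresis.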

[3] = ATG_CMV_CIS: Attagene CIS-FACTORIAL HepG2 Assay for human CMV (Internal Marker) (AID 2282928); settings: HepG2 CMV promoter reporter, transcription factor profiling; actives raise or lower the signal;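 further: endpoint acts as a background internal control marker rather than a target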
In short: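 Readout: fluorescent reporter cDNA fragments separated by capillary electrophoresis after RT-PCR and HpaI cut. Cells: HepG2 carrying transfected cis-promoter reporter constructs, dosed 24 h. Endpoint serves as background internal-marker control, fit bidirectionally versus DMSO.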

[4] = ATG_DR4_LXR_CIS: Attagene CIS-FACTORIAL HepG2 Assay for human Liver X Receptor (LXR), DR4 submotif (AID 2282929); settings: HepG2 Attagene DR4 cis-reporter, mRNA transcription; actives raise or lower the signal
In short: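 Measures endogenous transcription factor activity via a DR4-driven reporter transcript in human HepG2 cells. Compounds incubated 24 h; mRNA quantified by RT-PCR and capillary electrophoresis, analysed as gain or loss of signal versus DMSO.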

[5] = ATG_AP_1_CIS: Attagene CIS-FACTORIAL HepG2 Assay for human Activator Protein 1 (AP-1) (AID 2282931); settings: HepG2 Attagene cis-factorial AP-1 reporter mRNA; actives raise or lower the signal
In short: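 Bidirectional concentration-response fitting against DMSO controls. Underlying signal: reporter mRNA from cis-promoter constructs in transiently transfected HepG2, measured after 24 h by RT-PCR and capillary electrophoresis.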

[6] = ATG_AP_2_CIS: Attagene CIS-FACTORIAL HepG2 Assay for human Activator Protein 2 (AP-2) (AID 2282932); settings: HepG2 AP-2 cis-reporter, Attagene transcription factor profiling; actives raise or lower the signal
In short: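 Endogenous transcription factor activity is reported through transfected multiplex reporter constructs in HepG2, after 24 h of compound exposure. Transcripts were quantified by RT-PCR and capillary electrophoresis of fluorescent fragments. Bidirectional fit against DMSO.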

[7] = ATG_BRE_CIS: Attagene CIS-FACTORIAL HepG2 Assay for human Bone Morphogenetic Protein (BMP) Response Element (BRE) (AID 2282933); settings: HepG2 BMP response element reporter, Attagene transcription factor profiling; actives raise or lower the signal
In short: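 HepG2 cells transiently transfected with multiplexed cis-element reporter units were dosed with chemical for 24 h. Reporter mRNA was measured by RT-PCR with fluorescent labelling, HpaI digestion and capillary electrophoresis; bidirectional fitting relative to DMSO.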

[8] = biological target: Retinoic acid receptor alpha (Homo sapiens) (UniProt P10276); test: ATG_DR5_RAR_CIS: Attagene CIS-FACTORIAL HepG2 Assay for human Retinoic Acid Receptor Alpha (RARE), DR5 submotif (AID 2282934); settings: HepG2 Attagene cis-factorial RARE DR5 reporter, mRNA; actives raise or lower the signal
In short: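 HepG2, transient cis-reporter transfection, 24 h exposure. mRNA readout: RT-PCR, FAM label, HpaI cut, capillary electrophoresis. DMSO baseline, gain/loss fitting.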

[9] = biological target: Transcription factor E2F1 (Homo sapiens) (UniProt Q01094); test: ATG_E2F_CIS: Attagene CIS-FACTORIAL HepG2 Assay for human E2F Transcription Factor 1 (AID 2282935); settings: HepG2 Attagene cis-reporter, E2F reporter RNA transcripts; actives raise or lower the signal
In short: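 Gain or loss of reporter transcript, fitted against DMSO, reflects E2F1-driven transcription. Transiently transfected HepG2 dosed 24 h before RNA isolation. Quantified by fluorescent RT-PCR products separated by capillary electrophoresis.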

[10] = ATG_E_Box_CIS: Attagene CIS-FACTORIAL HepG2 Assay for human Enhancer Box (E-box) (AID 2282936); settings: HepG2 E-box cis-reporter transcription, actives raise or lower the signal
In short: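 E-box-driven reporter transcripts measured in transiently transfected HepG2 after 24 h exposure: RNA reverse-transcribed, PCR-amplified, fluorescently labelled, digested and resolved by capillary electrophoresis. Gain or loss relative to DMSO.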

[11] = ATG_EGR_CIS: Attagene CIS-FACTORIAL HepG2 Assay for human Early Growth Response 1 (EGR1) (AID 2282938); settings: HepG2 Attagene CIS-FACTORIAL EGR reporter mRNA; actives raise or lower the signal
In short: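 Cell-based multiplex transcription assay: HepG2 carrying transfected cis-element reporter units, 24 h chemical treatment. Fluorescence from capillary electrophoresis of RT-PCR products gives mRNA levels; fitting is bidirectional relative to DMSO.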

[12] = ATG_M_19_CIS: Attagene CIS-FACTORIAL HepG2 Assay for M19 Transcription Factor (Internal Marker) (AID 2282939); settings: HepG2 Attagene CIS-FACTORIAL M19 internal marker reporter; actives raise or lower the signal
In short: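 HepG2 cells transiently transfected with cis-regulated multiple reporter transcription units were dosed for 24 h; reporter mRNA was quantified by RT-PCR, 6-FAM primer-extension labelling, HpaI digestion and capillary electrophoresis, with bidirectional fitting against DMSO baseline.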

[13] = ATG_ERE_CIS: Attagene CIS-FACTORIAL HepG2 Assay for Estrogen Response Element (ERE) (AID 2282940); settings: HepG2 ERE cis-reporter, Attagene RNA transcript; actives raise or lower the signal
In short: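 HepG2 cells transiently transfected with cis-promoter-driven multiplexed reporter transcription units report endogenous TF activity. After 24 h compound exposure, reporter mRNA is quantified by RT-PCR with capillary electrophoresis fluorescence; bidirectional fitting versus DMSO baseline.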

[14] = ATG_Ets_CIS: Attagene CIS-FACTORIAL HepG2 Assay for human Erythroblast Transformation Specific (ETS) (AID 2282941); settings: HepG2 ETS cis-reporter transcription, actives raise or lower the signal
In short: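 RT-PCR/capillary electrophoresis fluorescence read-out of reporter mRNA; HepG2 transient multi-reporter transfection; 24 h compound exposure; gain or loss of signal fitted bidirectionally relative to DMSO.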

[15] = biological target: Hepatocyte nuclear factor 3-beta (Homo sapiens) (UniProt Q9Y261); test: ATG_FoxA2_CIS: Attagene CIS-FACTORIAL HepG2 Assay for human Forkhead box A2 (FOXA2) (AID 2282942); settings: HepG2 cis-reporter transcription factor activity, 24 h; actives raise or lower the signal
In short: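 In transiently transfected human HepG2 cells, promoter-driven reporter mRNA levels after 24 h chemical exposure are determined via RT-PCR with capillary electrophoresis. DMSO serves as baseline for bidirectional fitting.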

[16] = ATG_FoxO_CIS: Attagene CIS-FACTORIAL HepG2 Assay for human Forkhead box O (FoxO) (AID 2282943); settings: HepG2 Attagene cis-reporter, FoxO element, mRNA; actives raise or lower the signal
In short: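 Human hepatoma HepG2 cells carry transiently introduced reporter transcription units controlled by cis promoter elements. Chemical treatment lasted 24 h, and mRNA signal was compared with DMSO.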

[17] = ATG_GATA_CIS: Attagene CIS-FACTORIAL HepG2 Assay for human GATA Binding Protein (AID 2282944); settings: HepG2 GATA cis-element reporter, Attagene multiplex mRNA; actives raise or lower the signal
In short: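 HepG2 cells transiently transfected with multiplexed cis-element reporter units reflecting endogenous transcription factor activity; reporter mRNA measured after 24 h dosing by RT-PCR, 6-FAM labeling, HpaI digestion and capillary electrophoresis. Bidirectional fitting versus DMSO baseline.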

[18] = ATG_GLI_CIS: Attagene CIS-FACTORIAL HepG2 Assay for human Zinc Finger Protein GLI1 (AID 2282945); settings: HepG2, Attagene cis-factorial reporter mRNA, GLI element; actives raise or lower the signal
In short: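 Bidirectional curve fits relative to DMSO, using reporter mRNA levels from RT-PCR plus capillary electrophoresis. Cells were HepG2 transiently carrying cis-regulated reporter constructs, harvested 24 h after dosing.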

[19] = biological target: Aryl hydrocarbon receptor (Homo sapiens) (UniProt P35869); test: ATG_Ahr_CIS: Attagene CIS-FACTORIAL HepG2 Assay for human Aryl Hydrocarbon Receptor (Ahr) (AID 2282930); settings: HepG2 AhR cis-factorial reporter transcription; actives raise or lower the signal
In short: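 HepG2, transient MRTU (cis) transfection, 24 h exposure. RNA → cDNA → PCR → 6-FAM primer extension → HpaI 2 h 37 C → CE. Fit: bidirectional, DMSO baseline.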

[20] = ATG_M_61_CIS: Attagene CIS-FACTORIAL HepG2 Assay for M61 Transcription Factor (Internal Marker) (AID 2282937); settings: HepG2 Attagene CIS-FACTORIAL M61 internal marker reporter; actives raise or lower the signal
In short: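 Fluorescence from labelled cDNA fragments, separated by capillary electrophoresis, quantifies reporter induction. HepG2 cells bearing transiently transfected cis-promoter MRTUs were incubated with test chemical for 24 h; DMSO defined baseline for gain/loss fitting.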

Measured: AC50

Hepatocyte nuclear factor 3-beta (Homo sapiens), sequence (Q9Y261 whole entry, looked up): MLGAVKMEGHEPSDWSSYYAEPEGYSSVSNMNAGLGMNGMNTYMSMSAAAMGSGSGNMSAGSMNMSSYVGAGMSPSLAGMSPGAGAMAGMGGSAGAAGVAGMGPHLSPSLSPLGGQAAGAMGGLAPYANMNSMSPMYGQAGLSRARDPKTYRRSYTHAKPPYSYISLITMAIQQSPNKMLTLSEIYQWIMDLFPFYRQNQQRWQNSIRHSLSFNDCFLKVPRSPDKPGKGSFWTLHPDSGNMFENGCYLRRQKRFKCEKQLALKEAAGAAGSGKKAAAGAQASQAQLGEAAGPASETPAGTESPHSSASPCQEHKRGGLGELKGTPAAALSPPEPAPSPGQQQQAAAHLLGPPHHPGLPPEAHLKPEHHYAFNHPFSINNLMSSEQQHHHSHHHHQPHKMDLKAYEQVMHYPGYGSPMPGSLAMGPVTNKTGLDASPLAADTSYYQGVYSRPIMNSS
Aryl hydrocarbon receptor (Homo sapiens), sequence (P35869 whole entry, looked up): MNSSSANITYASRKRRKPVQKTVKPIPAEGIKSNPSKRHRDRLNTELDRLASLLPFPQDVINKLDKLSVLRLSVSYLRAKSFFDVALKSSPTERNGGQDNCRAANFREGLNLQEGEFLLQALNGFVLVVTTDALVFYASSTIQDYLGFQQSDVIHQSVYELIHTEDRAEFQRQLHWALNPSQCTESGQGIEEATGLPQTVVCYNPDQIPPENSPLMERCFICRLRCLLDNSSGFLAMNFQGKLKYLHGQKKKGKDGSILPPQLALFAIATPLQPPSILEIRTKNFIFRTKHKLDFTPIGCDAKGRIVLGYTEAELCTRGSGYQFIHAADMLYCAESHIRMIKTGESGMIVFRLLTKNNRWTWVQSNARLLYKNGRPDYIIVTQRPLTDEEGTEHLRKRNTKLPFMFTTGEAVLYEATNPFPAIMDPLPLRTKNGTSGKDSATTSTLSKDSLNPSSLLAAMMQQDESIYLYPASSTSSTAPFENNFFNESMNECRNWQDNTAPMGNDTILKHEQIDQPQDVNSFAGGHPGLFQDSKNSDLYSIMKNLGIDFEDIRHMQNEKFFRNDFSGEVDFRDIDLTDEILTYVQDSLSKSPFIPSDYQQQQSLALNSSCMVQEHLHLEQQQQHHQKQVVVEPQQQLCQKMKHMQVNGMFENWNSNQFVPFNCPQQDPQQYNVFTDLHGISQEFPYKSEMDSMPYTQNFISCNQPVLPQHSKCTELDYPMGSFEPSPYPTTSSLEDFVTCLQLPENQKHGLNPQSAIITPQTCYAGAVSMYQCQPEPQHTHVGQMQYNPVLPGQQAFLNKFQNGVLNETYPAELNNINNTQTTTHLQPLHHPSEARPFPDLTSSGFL
Transcription factor E2F1 (Homo sapiens), sequence (Q01094 whole entry, looked up): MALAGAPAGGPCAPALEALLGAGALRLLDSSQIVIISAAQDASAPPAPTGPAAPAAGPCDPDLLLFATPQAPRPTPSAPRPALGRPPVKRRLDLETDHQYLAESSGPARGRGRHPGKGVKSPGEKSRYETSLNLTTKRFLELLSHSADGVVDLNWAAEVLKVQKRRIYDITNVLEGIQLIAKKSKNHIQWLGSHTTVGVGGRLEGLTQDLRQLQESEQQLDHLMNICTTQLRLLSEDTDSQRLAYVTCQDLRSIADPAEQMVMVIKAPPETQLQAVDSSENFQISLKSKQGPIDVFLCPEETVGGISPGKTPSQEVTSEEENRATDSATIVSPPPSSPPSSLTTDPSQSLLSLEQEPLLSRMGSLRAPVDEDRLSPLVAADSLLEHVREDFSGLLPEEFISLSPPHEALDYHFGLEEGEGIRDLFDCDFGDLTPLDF
Retinoic acid receptor alpha (Homo sapiens), sequence (P10276 whole entry, looked up): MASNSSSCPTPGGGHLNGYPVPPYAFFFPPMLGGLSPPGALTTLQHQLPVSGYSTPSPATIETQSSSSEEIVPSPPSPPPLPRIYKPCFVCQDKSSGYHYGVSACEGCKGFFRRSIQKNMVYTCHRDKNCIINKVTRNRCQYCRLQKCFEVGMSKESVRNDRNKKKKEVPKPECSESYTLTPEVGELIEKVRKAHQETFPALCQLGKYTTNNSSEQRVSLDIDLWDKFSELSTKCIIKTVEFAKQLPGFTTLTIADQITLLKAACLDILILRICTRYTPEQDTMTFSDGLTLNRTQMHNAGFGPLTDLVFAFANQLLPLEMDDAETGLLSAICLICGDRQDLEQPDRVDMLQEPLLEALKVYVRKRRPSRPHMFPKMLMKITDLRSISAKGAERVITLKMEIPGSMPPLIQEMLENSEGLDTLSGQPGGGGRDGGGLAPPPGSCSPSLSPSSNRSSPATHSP
CCAAT/enhancer-binding protein beta (Homo sapiens), sequence (P17676 whole entry, looked up): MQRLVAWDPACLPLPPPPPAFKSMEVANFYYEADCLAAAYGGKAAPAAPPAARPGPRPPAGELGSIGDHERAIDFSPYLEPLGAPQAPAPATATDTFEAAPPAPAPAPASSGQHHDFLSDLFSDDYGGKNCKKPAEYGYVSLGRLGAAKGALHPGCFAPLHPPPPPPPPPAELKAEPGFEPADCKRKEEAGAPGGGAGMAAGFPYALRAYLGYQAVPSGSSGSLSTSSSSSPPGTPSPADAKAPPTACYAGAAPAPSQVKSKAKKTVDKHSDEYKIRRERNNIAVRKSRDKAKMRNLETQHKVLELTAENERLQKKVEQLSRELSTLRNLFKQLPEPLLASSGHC

C[C@]12CCC(=O)C=C1CC[C@@H]1[C@@H]2C(=O)C[C@@]2(C)[C@H]1CC[C@]2(O)C(=O)CO
not listed: [19] | [20]
inactive: all other assays above

CCCCCC/C=C/C=O
not listed: [3] | [13]
inactive: all other assays above

CC1=CC[C@H]2C[C@@H]1C2(C)C
not listed: [19] | [20]
inactive: all other assays above

O=C1Nc2ccccc2C1(c1ccc(O)cc1)c1ccc(O)cc1
active: [1] 23.9 µM | [4] 36.7 µM | [19] 166 µM | [5] 162 µM | [10] 71.9 µM | [11] 71.7 µM | [14] 48.8 µM | [16] 100 µM | [18] 70.8 µM
inactive: [2] | [7] | [8] | [9] | [20] | [12] | [13] | [15] | [17]

Cc1cnc(NC(=O)C2=C(O)c3ccccc3S(=O)(=O)N2C)s1
active: [19] 100 µM
not listed: [3] | [9]
inactive: all other assays above

CCO[Si](CCCN=C=O)(OCC)OCC
not listed: [3]
inactive: all other assays above

O=c1n(CCO)c(=O)n(CCO)c(=O)n1CCO
not listed: [3]
inactive: all other assays above

CCCCCCCCCCCCCCCC[N+](C)(C)CC
active: [4] 9.13 µM | [5] 16.3 µM | [6] 12.6 µM | [9] 5.48 µM | [10] 13.5 µM
not listed: [3]
inactive: all other assays above
